GI50 data for 11 substances are collected here from ChEMBL document CHEMBL1201862, “PubChem BioAssay data set” (2004).

The whole screen tested about 55,000 sequences, of which about 4,100 (7.5%) were called active. Rule as the data show it: active = GI50 up to about 1.1 µM and inactive = higher. These entries were drawn from the full list. Results with a measured potency or affinity are listed apart.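 Tested at 5 concentrations; 48 h exposure; 96-well plates; endpoints linearly interpolated, else capped at highest concentration. At the GI50, growth is halved.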

This test deals with SF-539. Description: NCI tumour cell line growth inhibition, 48 h.
“[Bis(aminomethyl)tetramethylenesilane]dichloropaltinum(II), CHEMBL2146205” yielded a GI50 of 20.5 µM.

As to “[Bis(aminomethyl)pentamethylenesilane]tetrachloropaltinum(IV), CHEMBL2146204”, the GI50 came to 0.558 µM.

In the case of “[Bis(aminomethyl)diethylsilane]tetrachloroplatinum(IV), CHEMBL2146203”, the GI50 was 2.49 µM.

As for “[Bis(aminomethyl)tetramethylenesilane]tetrachloropaltinum(IV), CHEMBL2146189”, the GI50 is 2.18 µM.

Consider “[Bis(aminomethyl)dimethylsilane]dichloroplatinum (II), CHEMBL2146201”, for which the GI50 was found to be 23.4 µM.

In turn, “cis-Bis[[(trimethylsilyl)methyl]amino]tetrachloroplatinum(IV), CHEMBL2146191” had a GI50 of 4.24 µM.

“[Bis(aminomethyl)dimethylsilane]tetrachloroplatinum(IV), CHEMBL2146190”: the GI50 is 4.99 µM.

Regarding “[Bis(aminomethyl)pentamethylenesilane]dichloropaltinum(II), CHEMBL2146202”, the GI50 amounted to 1.48 µM.

In turn, “mu-(1,7-nanodiamine-N,N')bis-(cis-aminedichloroplatimum (II)), CHEMBL2146215” gave a GI50 of 27.4 µM.

In turn, CISPLATIN, CHEMBL11359 yielded a GI50 of 1.66 µM.

For the substance “[Bis(aminomethyl)ethylmethylsilane]tetrachloroplatinum(IV), CHEMBL2146192”, the GI50 was 3.05 µM.
